PubChem BioAssay AID2130 (The Scripps Research Institute Molecular Screening Center, 2009)
Screen size: about 320,000 compounds; about 1,700 (0.53%) were called active. This excerpt belongs to a sample that is enriched for actives. A number with no mark means an inactive call.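 Rule for the calls: active = inhibition above the campaign mean of all compounds plus 3 SD (cut at about 26% in these data); inactive = the rest.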

target: Protein phosphatase methylesterase 1 (Homo sapiens) (UniProt Q9Y570); assay: human PME-1 methylesterase blockers – biochemical, fluorescence polarization, FP-Rh probe, HTS, primary screen (AID 2130); conditions: recombinant PME-1, FP-Rh probe fluorescence polarization; at 5.9 µM; hits give high values;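 note: competitive labeling of PME-1 active site by serine hydrolase directed probe; 0% = PME-1 with DMSO and 100% = wells lacking PME-1 enzyme; inhibitors block probe labeling so polarization falls and inhibition rises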
Sequence (Q9Y570 whole entry, looked up): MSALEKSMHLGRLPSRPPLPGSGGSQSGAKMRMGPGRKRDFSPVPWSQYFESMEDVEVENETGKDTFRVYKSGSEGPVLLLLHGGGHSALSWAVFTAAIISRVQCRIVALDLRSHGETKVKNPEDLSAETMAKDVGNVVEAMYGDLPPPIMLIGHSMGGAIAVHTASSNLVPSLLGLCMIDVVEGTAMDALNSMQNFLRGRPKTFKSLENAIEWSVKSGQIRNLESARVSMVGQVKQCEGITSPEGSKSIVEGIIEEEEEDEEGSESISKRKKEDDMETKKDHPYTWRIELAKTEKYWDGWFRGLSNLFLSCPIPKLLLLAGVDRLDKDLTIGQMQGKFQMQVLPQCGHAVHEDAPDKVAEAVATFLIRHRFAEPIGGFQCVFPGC

Compound | inhibition
Cc1ccccc1CC1(CO)CCCN(Cc2ccc3c(c2)OCCO3)C1 (stereo not given) | 3.22%
C=CCn1cc(-c2cccc(C(F)(F)F)c2)cc(C#N)c1=O | 1.51%
CC(C)CCOc1ccc(C(=O)C[N+]2(C)CCOCC2)cc1 | 1.1%
Cc1cc(C)cc(NC(=S)NCc2ccc(F)cc2)c1 | 7.45%
CCOC(=O)N1CCN(C(=O)COCc2cc(-c3ccc4c(c3)OCO4)on2)CC1 | -4.28%
O=C(C(=O)N1CCc2ccccc2C1)c1c[nH]c2ccccc12 | -0.44%
Cc1cc(C(=O)OCC(=O)Nc2ccc(F)c(F)c2)c(C)o1 | -2.42%
COC(=O)COc1cccc2c(=O)n(CC(=O)NCc3ccccc3)ccc12 | -7.45%
CC1CCC(NC(=O)CN(C)S(=O)(=O)c2ccc3c(c2)c(=O)n(C)c(=O)n3C)CC1 (stereo not given) | 0.21%
CC(C)(C)OC(=O)NNc1c2ccccc2nc2ccccc12 | 17.6%
CCCCCN(C(=O)CCC(=O)OCCOc1ccc(OC)cc1)c1c(N)n(CCCC)c(=O)[nH]c1=O | -1.09%
O=C(N/N=C/c1cccnc1)c1cc2ccccc2cc1O | 12.5%
Cc1cc(NC(=O)COc2ccccc2C#N)no1 | -1.79%
CSCCC(NS(=O)(=O)/C=C/c1ccccc1)C(=O)N1CCC(C)CC1 (stereo not given) | 6.82%
O=C(O)c1ccccc1N=N/C(=N/Nc1cc(S(=O)(=O)O)ccc1O)c1ccccc1 | 13.7%
C=CCCC(=O)Nc1nc(C)c(-c2csc(Nc3ccc(Cl)cc3)n2)s1 | 28.8% (active)
Cc1cc(OC(=O)c2ccc(OC(C)C)cc2)c([N+](=O)[O-])c(=O)[nH]1 | -4.45%
CCCOc1ccc(CN(CCO)CCO)cc1C(=O)OC | 1.19%
O=C(Nc1ccc(OC(F)(F)F)cc1)c1ccc2c(c1)no[n+]2[O-] | 32% (active)
CCCOc1ccc(CNC(=O)C2CCN(c3nn4c(=O)cc(C)nc4s3)CC2)cc1 | -0.67%
CCOC(=O)c1ccc(NC(=O)c2cc(=O)[nH]c3ccccc23)cc1 | -7.83%
CONC(=O)c1cc(OCC(F)(F)F)ccc1OCC(F)(F)F | -6.8%
COc1ccc(CNC(=O)COc2ccccc2C(=O)c2cnn(-c3ccccc3)c2)cc1OC | -5.4%
Cc1nc2ccccc2nc1N/N=C/c1ccc(O)cc1O | 36.9% (active)

Compound | inhibition
CC(=O)Nc1ccc(S(=O)(=O)N2CCC(C(=O)N[C@@H](Cc3ccccc3)C(=O)O)CC2)cc1 | -6.81%
CCC(C)(C)N=C(NC#N)Nc1cccnc1 | -2.16%
COc1ccccc1OCCn1c(SCC(N)=O)nc2ccccc21 | -4.12%
COC(=O)CSc1nc2c(c(C3CC=CCC3)c1C#N)CCC2 (stereo not given) | -1.86%
O=c1[nH]n(-c2ccc([N+](=O)[O-])cc2)c(=O)c2ccccc12 | 26.6% (active)
CC(=O)c1c(C)n(-c2ccc(C)cc2)c2ccc(O)cc12 | -0.87%
CCNC(=S)N(CCN(CC)CC)Cc1cc2cc3c(cc2[nH]c1=O)OCO3 | -3.38%
COc1ccc2nc(Nc3nc4cc5c(cc4s3)OCCO5)sc2c1 | 92.8% (active)
O=C(CCc1nnc2ccc(NCCCN3CCCC3=O)nn12)NCc1ccccc1Cl | -0.36%
CCc1cccc(CC)c1NC(=O)COc1ccccc1C(=O)c1cc(C#N)c(=O)n(C2CCCCC2)c1 | 26.5% (active)
Cc1ccc(N(Cc2ccc(C(=O)Nc3ccccc3C(=O)NCc3ccco3)cc2)S(C)(=O)=O)cc1C | -28.2%
CCOC(=O)C1(Cc2ccccc2C(F)(F)F)CCN(C(=O)c2cc(C)n(C)n2)CC1 | -3.56%
Cc1cc(C)c(C)c(S(=O)(=O)Nc2ccc(O)cc2)c1C | 6%
O=c1nc(N2CCOCC2)nc2n1CCO2 | 0.45%
COc1ccc(C2Nc3ccccc3C(=O)N2c2ccc(F)cc2)cc1Cn1nnc2ccccc21 (stereo not given) | 30.4% (active)
CCc1nc2nc(C)c(NS(=O)(=O)c3ccc4c(c3)CCCC4)c(=O)n2[nH]1 | 3.49%
COc1ccc(N2C(=O)c3ccccc3NC2c2ccc(OC)c(CN3CCOCC3)c2)cc1 (stereo not given) | -3.55%
COCCN(C(=S)Nc1cccc(Cl)c1C)C(C)c1ccco1 (stereo not given) | -13.2%
CC(C)c1c(C(=O)N/N=C/c2ccccc2C(=O)O)nnn1-c1nonc1N | 3.05%
COc1ccc2nc(NC(=O)c3ccc(Br)s3)sc2c1 | -12.8%
COc1ccccc1-c1sc2ccccc2c1-c1ccc(Br)nc1 | -9.82%
Cc1cc(C)c2nc3nc(C)cc(C)c3c(N)c2c1 | -3.32%
CCOC(=O)c1nc(Nc2ccc(C(=O)OC)cc2)c2ccccc2n1 | -3.8%
Nc1nc(CC(=O)CSc2ccc(Cl)cc2)nc(Nc2ccc(F)cc2)n1 | 0.37%

Compound | inhibition
O=S1(=O)CCOC[C@H](CC2CCCCC2)N1Cc1ccc(F)cc1 | 1.92%
CCc1nnc(NC(=O)c2cccc(S(=O)(=O)N(C)c3ccc(OC)cc3)c2)s1 | -0.95%
CCc1nnc(NC(=O)CSc2nc(SC)ns2)s1 | -0.14%
Cc1cccc(COc2ccccc2/C=N/Nc2ccc([N+](=O)[O-])cc2)c1 | 11.9%
Cc1c(C(=O)N2CCCC2)c(S(=O)(=O)NCC(C)c2ccccc2)c(C)n1C (stereo not given) | 4.76%
CC(=O)N1CC[n+]2c(-c3ccc([N+](=O)[O-])cc3)csc21 | -1.65%
COc1ccccc1N1CCN(C(=O)CCS(=O)(=O)c2ccc3c(c2)NC(=O)C(C)S3)CC1 (stereo not given) | -1.07%
CCc1ccc2nc3sc(C(=O)Nc4nnc(CC)s4)c(N)c3cc2c1 | 65.8% (active)
O=C(NC(=S)Nc1ncccn1)c1ccccc1Br | -6.82%
CS(=O)(=O)N(CC(=O)Nc1ccc(F)cc1F)c1cccc([N+](=O)[O-])c1 | -2.56%
COc1cccc(NC(=O)Nc2nnc(N3CCCCC3C)s2)c1 (stereo not given) | 43.8% (active)
Cc1cccc(N(Cc2ccccc2)C(=O)c2cc(S(=O)(=O)N3CCOCC3)ccc2F)c1 | 8.02%
CC(C)(C)C(=O)N(Cc1ccccc1)c1ccccn1 | -3.74%
Cc1cc(C)cc(NC(=S)NCCc2c[nH]c3ccccc23)c1 | 26.7% (active)
CCCCCCC(=O)Nc1nc(C)c(-c2csc(Nc3cccc(OC)c3)n2)s1 | 16.8%
CCCN(C(=O)CSc1nnnn1C)c1c(N)n(Cc2ccccc2)c(=O)[nH]c1=O | 0.95%
O=C(CCn1nnc2ccccc21)OCC(=O)c1ccc([N+](=O)[O-])cc1 | -1.86%
COc1ccc(CN(Cc2ccc(OC)cc2)C(=O)c2cccs2)cc1 | 4.18%
CN=C1C=C/C(=N/N=c2\ccn(O)cc2C)C=C1C | -11%
O=C(Oc1ccc([N+](=O)[O-])cc1)c1ccc(Cl)c(S(=O)(=O)N2CCCCC2)c1 | -1.4%
COc1cccc(NC(=O)NCCN2CCCCC2)c1 | 0.47%
COc1ccc(CN(C(=O)CSc2nnc(-c3ccc(OC)c(OC)c3)o2)c2ccc(F)cc2)cc1 | -0.21%
Oc1ccc(/C=N/Nc2nc(-c3ccccc3F)nc3ccccc23)c(O)c1 | 55% (active)
Cc1cccc(N2CCN(Cc3nc(C4CC4)no3)CC2)n1 | 0.08%

Compound | inhibition
Cc1ccc(NC(=O)Cc2nnc(SCC(=O)Nc3nncs3)n2C)cc1 | 5.14%
CN(C)C(=O)c1ccc2c(c1)C1C3CCC(C3)C1C(c1ccccc1)N2 (stereo not given) | 8.08%
FC(F)(F)c1cccc(-c2nc(COc3ccc(Cl)cc3Cl)no2)c1 | -0.04%
Cc1cccc(-c2nc(Nc3ccc(O)cc3)c3ccccc3n2)c1 | 30.6% (active)
Cc1ccc(-c2ccnc3[nH]n(-c4ccccc4)c(=O)c23)cc1 | -2.99%
CCOC(=O)C1Sc2[nH]c(=O)sc2C(c2ccc(Cl)cc2)C1C(=O)OCC (stereo not given) | 9.44%
Cc1cccc(Nc2nc(-c3ccccc3)cs2)n1 | 9.05%
CCOC(=O)c1c(C)oc2ccc(OCC(=O)N(CC)CC)cc12 | -5.01%
CCN1CCN(C(=O)Cn2nc(C)n3c(cc4c(OC)cccc43)c2=O)CC1 | -4.63%
O=C(NCc1cccs1)C1CCN(S(=O)(=O)c2ccc(Cl)cc2)CC1 | 49.3% (active)
CCOc1ccc2nc(NC(=O)CSc3nc4c(c(=O)n(C)c(=O)n4C)n3CC)sc2c1 | 1.27%
COc1ccc(C2Nc3ccccc3C(=O)N2Cc2ccccc2)cc1Cn1nnc2ccccc21 (stereo not given) | 8.54%
N#C/C(=C/c1ccc(N2CCCCC2)o1)C(=O)NCCc1c[nH]c2ccccc12 | 31.4% (active)
COc1ccc(/C=N/Nc2nc3ccccc3o2)cc1OC | 23.1%
Nc1nonc1-n1nnc(C(=O)N/N=C/c2c[nH]c3ccccc23)c1-c1ccccc1 | 34.1% (active)
CSc1ncccc1C(=O)N1CCCC(CCC(=O)NCc2ccccc2F)C1 (stereo not given) | -3.09%
Nc1nonc1-n1nnc(C(=O)N/N=C/C2CCCCC2)c1-c1ccccc1 | 2.24%
Cc1nc(N=C(N)N)nc2c(C)cccc12 | -4.31%
COc1ccc(CCNC(=O)/C(C#N)=C2\N=C(NC(=O)c3cccs3)c3ccccc32)cc1 | 28.2% (active)
Cc1csc2nc(COC(=O)c3cccc(N(C)C)c3)cc(=O)n12 | 3.78%
O=C(NCc1cccs1)C1CCN(S(=O)(=O)c2ccc3c(c2)OCCO3)CC1 | 10.8%
COc1ccc(NC(C(=O)Nc2cccc(C(C)=O)c2)c2ccccc2)cc1 (stereo not given) | 34.5% (active)
C/C=C/C(=O)Nc1ccc(N2CCN(c3ccc(C(F)(F)F)cn3)CC2)nc1 | -7.12%
